Screens: PubChem BioAssay, National Center for Advancing Translational Sciences (NCATS)
This excerpt belongs to a sample that is enriched for hits.
KDM5B inhibitor: blocks human KDM5B histone demethylase activity | Q9UGL1 | KDM5B demethylase, FDH-coupled NADH fluorescence (FDH is formaldehyde dehydrogenase) | Potency, µM (top dose mostly 57.7 µM), hits mostly inhibitors | actives 2.6% (n = 220,000) | AID 1347165; active means well fitted inhibition curve with a large enough effect; further: 0% is about no effect; nearly all actives have a fitted effect of over 70% in size
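Measured: NADH fluorescence change, 30 min, RT. System: KDM5BΔAP 200 nM final, H3K4me3 peptide, α-KG, Fe(II), ascorbate, NAD⁺ plus FDH, pH 7.5 HEPES. Compounds: titrated, 10 min pre-incubation with enzyme.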
The depositor's hits bear a star; i = inactive. Potency means the concentration at half of the fitted maximal effect.

SMILES	KDM5B inhibitor
Cc1ccccc1-c1cc2c(nc1-c1ccccc1)nc(C(=O)NCCN(C)C)n2C	i
Cn1c(=O)c2c(nc(Cl)n2CC(=O)N(C2CCCCC2)C2CCS(=O)(=O)C2)n(C)c1=O (stereo not given)	i
O=C(NCCc1noc(-c2cccnc2)n1)NCc1ccccc1	i
COC(=O)CNC(=O)C1CCc2nnc(CNC(=O)c3ccccc3)n21 (stereo not given)	i
COc1ccc2c(c1)c(=O)c(S(=O)(=O)c1ccc(C)cc1)cn2C	i
Cn1nnnc1-c1cccc(NS(=O)(=O)c2ccc(F)cc2F)c1	i
CC(=O)N1CCCCCC1c1nc(-c2ccncc2)no1 (stereo not given)	i
CCC(C)NC(=O)c1ccc(CSCc2ccccc2Cl)o1 (stereo not given)	i
COc1cccc(CN2Cc3nc(-c4cc5ccccc5o4)ccc3OCC2=O)c1	50µM*
Cc1cc(C)c(CNC(=O)c2nc(-c3ccc(CO)cc3)cc3c2ccn3C(C)C)c(=O)[nH]1	i
CC(Oc1cccc(C(F)(F)F)c1)C(=O)NN (stereo not given)	i
CC1=C[C@@H](CN2CCOCC2)[C@H](C(C)C)C[C@H]1Cc1nnc(-c2ccc(N(C)C)cc2)o1	35µM*
CN1CCN(C(=O)c2ccnc(-c3nnc4ccc(N(C)C)nn34)c2)CC1	i
Cn1c(N2CCC(Cc3ccccc3)CC2)nc2c1c(=O)n(Cc1ccc(Cl)cc1)c(=O)n2C	i
O=C(O)c1cc(-c2ccc(Cl)c(Cl)c2)nc2ccccc12	i
Cc1c(CC=C(Cl)Cl)c(Cl)nc2c(C)cccc12	i
CCOc1ccc(Oc2ccc(NC(=O)c3nn(C)c(=O)c4ccccc34)cc2)cc1	i
Cc1ccccc1C(=O)N1CCC(N2CCCNC2=O)CC1	i
O=C(O)Cn1ccc2cc(OCC3CCN(C(=O)C4CCCC4)CC3)cnc21	35µM*
COCCNC(=O)C(NC(=O)c1ccccc1)C1CCN(C(=O)C2CC2)CC1 (stereo not given)	18µM*
CC1(C(=O)NCC2CC2)CCc2cnc(Nc3ccccc3)nc21 (stereo not given)	i
COc1ccc(C)cc1CN(C)C(=O)NCc1ccc(S(=O)(=O)N2CCCCC2)cc1	i
CC12CC3CC(C)(C1)CC(C(=O)NCc1ccccn1)(C3)C2	i
CCCc1cc(=O)n2[nH]c(NC(=O)C(C)(C)C)nc2n1	i
Cn1ncc2c(C(=O)NCc3cccnc3)cc(-c3ccc(Cl)nc3)nc21	45µM*
SMILES	KDM5B inhibitor
COc1cc(CC(=O)NC2CCS(=O)(=O)C2)cc(OC)c1OC (stereo not given)	i
CC(C)C(=O)N1CCC(COc2ccc3c(cnn3CC[S+](C)(=O)[O-])c2)CC1	i
CN1CCN(Cc2cn3c(=O)n(C)cc(-c4ccccc4F)c3n2)CC1	i
O=C(O)c1ccnc(-c2ccnc(NCCc3noc(C4CCC4)n3)n2)c1	28µM*
O=C(c1ccc(-c2ccc(N3CCSCC3)nc2)cc1)N1CCCCC1	28µM*
COc1cccc(COC(=O)c2ccccc2C(=O)c2ccccc2)c1	i
COCC(=O)N[C@@H]1CN(C(=O)c2cc3ccccc3[nH]2)CC[C@@H]1CO	i
O=C1NCc2ccccc2CC12CCCN2Cc1cccc(O)c1 (stereo not given)	i
Cc1noc2c(NC(C)C)cc(-c3ccc(Cl)cc3)nc12	i
CC(C)c1ccc(NC(=O)c2c(F)cccc2Cl)cc1	i
CC1=C[C@@H](CN2CCN(CCO)CC2)[C@H](C(C)C)C[C@H]1Cc1nnc(-c2ccncc2)o1	i
Cc1cccc(-c2nc(C)c(CCNC(=O)C(=O)Nc3ccc(C)c(F)c3)s2)c1	i
O=C(O)CCCC(=O)N1CCN(c2ccc(F)cc2)CC1	i
N#Cc1c(NC(=O)CSc2nc3ccc(Cl)cc3[nH]2)sc2c1CCC2	i
Cc1ccnc(NC(=O)c2cnc3ccccc3n2)c1	i
COc1ccc(C2Cn3nnc(-c4noc(-c5cc(F)ccc5F)n4)c3CO2)cc1 (stereo not given)	18µM*
Cc1ccc(NC(=O)CSCc2cc(=O)n3oc(C)cc3n2)c(C)c1	i
Cn1nnnc1-c1cccc(NS(=O)(=O)c2ccc(F)c(F)c2)c1	i
CN(Cc1ccccc1)C(=O)CCNC(=O)Nc1ccccc1	i
Cc1csc(NC(=O)c2cccnc2Oc2ccc(F)cc2Br)n1	i
O=C1[C@@H]2C[C@@H](CN2C(=O)c2ccccn2)Oc2ccccc2N1Cc1ccc(OC(F)(F)F)cc1	i
Cc1cc(C(=O)NCc2ccc(F)cc2)c2c(C3CCCN3)noc2n1 (stereo not given)	i
COc1ccc(CN2Cc3[nH]cnc3C[C@H]2C(=O)N2CCC(Cc3ccccc3)CC2)cc1	i
O=C(Cc1ccc(-n2cnnn2)cc1)NC1CCOC2(CCOCC2)C1 (stereo not given)	i
CCc1c(C)sc(NC(=O)Cc2ccc(Cl)cc2)c1C#N	i
SMILES	KDM5B inhibitor
O=C(NCCc1cccc(F)c1)C1CC(=O)N(c2n[nH]c3cccc(F)c23)C1 (stereo not given)	22µM*
Fc1ccc(CNC[C@H]2Cn3c(-c4ccc(Cl)cc4)cnc3CO2)cc1	i
NC(=O)c1noc(CN2CC[C@@H]3[C@@H](CCC(=O)N3CCc3ccccc3)C2)n1	i
Cc1nc(-c2cnccn2)n(CC(=O)Nc2ccc3c(c2)OCO3)c(=O)c1C	i
CCCCCNC(=O)c1nnn2cc(C)[nH]c(=O)c12	i
Cc1nn(C)c2nc(NCCC(=O)N3CCC(C)CC3)sc12	i
O=C(c1n[nH]c2c1CCCCCC2)N1CCC(Cc2nncn2CC2CC2)CC1	i
O=C1CCc2cc(-c3csc(NC4CC4)n3)ccc2N1	i
COc1cc2nc(-c3cc4c(c(OC)c3)OCCNC4)cc(C)c2cc1OC	32µM*
Cn1ccc2c(C(=O)NCCc3cnc[nH]3)nc(-c3cccc(CO)c3)cc21	i
COc1ccc(C2CCCN2C(=O)NCCn2ccnc2)cc1OC (stereo not given)	i
COc1ccccc1CCNC(=O)C1CC(=O)N(c2n[nH]c3cccc(F)c23)C1 (stereo not given)	22µM*
CC(C)CNC(=O)c1ccc2c(c1)NC(C)(COc1ccc3[nH]ccc3c1)CO2 (stereo not given)	32µM*
C#CCNC(=O)c1cc(-c2ccccc2OC)c2cnn(C)c2n1	89µM*
CCOc1cc(/C=C(/C#N)C(=O)Nc2ccccc2C(=O)O)ccc1OC	i
Cn1c(=O)c2c(ncn2CCC(=O)Nc2ccc(Cl)cc2F)n(C)c1=O	i
O=C(CCCc1cccs1)NCc1ccccc1COc1ccccc1	i
O=C(c1ccncc1)N1CC(Oc2ccc(-c3noc(-c4ccccc4)n3)cc2)C1	i
CSc1ccc(/C=C2\N=C(c3ccco3)OC2=O)cc1	i
COc1cccc(CN2Cc3nc(Oc4ccccc4)ccc3OCC2=O)c1	i
COC(=O)CNC(=O)c1nc(-c2ccc(F)cc2)c2ccccn12	40µM*
COc1ccc(CCN2Cc3cc(NC(=O)c4ccc(F)cc4F)ccc3OC(C)C2=O)cc1 (stereo not given)	i
O=C(Cn1nc(C(=O)O)c2ccccc2c1=O)Nc1ccc(Cl)cc1	i
